# Measured values: PubChem BioAssay AID1259422 (The Scripps Research Institute Molecular Screening Center, 2018)
# The whole screen tested about 640,000 compounds, of which about 9,300 (1.5%) were called active. Shown is part of a subset that was picked to be rich in actives. A number with no mark means an inactive call. Cut-off read from the data, not from the text of the source: active = inhibition above about 32%; inactive = the rest.
# Assay: TEAD-YAP interaction inhibition, primary screen, TEAD-YAP interaction inhibitor project, luminescence, HEK-TIYL cells (AID 1259422);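 note: 0% = median of test compound wells and 100% = reference inhibitor wells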
# Conditions: TEAD-Gal4/YAP UAS-luciferase luminescence, at 9.12 µM, active compounds read high
row,Compound,inhibition
1,COc1ccc(C2=NOC(C(=O)NCCc3ccccc3)C2)cc1OC (stereo not drawn),-5.18%
2,O=C1NC(=Nc2ccc(F)cc2)S/C1=C\c1ccc(O)c(O)c1,51.2% (active)
3,CCOc1ccc(Nc2nc(Nc3ccc(C(C)=O)cc3)nc(C)c2[N+](=O)[O-])cc1,6.26%
4,COc1ccc(NC(=O)Cc2coc3ccc(C)cc23)cc1,-3.85%
5,O=C(CNC(=O)c1ccc(Br)o1)OCC(=O)c1ccc(Br)cc1,4.37%
6,Cc1c(Cl)cccc1NC(=O)NNC(=O)C(N)=O,17%
7,CNC(=O)c1cc(F)ccc1Nc1cc(Nc2ccc3c(c2)CCC(=O)N3)ncc1C(F)(F)F,78.9% (active)
8,COCCNC(=O)/C(=C/c1cccc([N+](=O)[O-])c1)c1ccccc1,-2.61%
9,Cc1nccn1CC(O)COc1ccc(Br)cc1 (stereo not drawn),5.95%
10,COc1cccc(-c2cnc3c(Nc4ccc(C(N)=O)cc4)nccn23)c1,-21.2%
11,COc1ccc(CC(=O)N/N=C(\C)c2ccccn2)cc1OC,2.58%
12,Cc1cc(/C=C2/NC(=O)NC2=O)c(C)n1-c1ccc2ccccc2c1,7.98%
13,COc1cc(Nc2cc(C(=O)NCc3nc4ccccc4[nH]3)ccn2)cc(OC)c1OC,2.93%
14,CCc1ccccc1N(CC(=O)Nc1cc(Cl)ccc1C)S(C)(=O)=O,1.56%
15,N/C(=N/OC(=O)c1ccccc1I)c1nonc1N,-2.53%
16,O=C(Oc1ccc2c(c1)C(=O)c1cc(OC(=O)c3cccnc3)ccc1-2)c1cccnc1,-14.7%
17,CC(=O)Oc1ccc2occ(C(=O)c3ccc(C)cc3)c2c1,41% (active)
18,COc1ccc(Nc2ncnc3c2cnn3-c2ccc(OC)cc2)cc1,-19.6%
19,Cc1c(/C=N\Nc2ccc([N+](=O)[O-])cc2)c2ccccc2n1C,12.8%
20,CCN1CCN(S(=O)(=O)c2ccc(F)c(C(=O)Nc3cccc(C)c3C)c2)CC1,3.75%
21,CC(C)OCCCNc1c(-c2ccc(C(C)C)cc2)c(=O)c1=O,42.2% (active)
22,CCOC(=O)C1=CN(Cc2ccc(F)cc2)C=C(C(=O)OCC)C1c1cccc(OCc2ccccc2)c1,10.8%
23,COc1ccc(CNC(=O)Nc2ccc(OC)cc2OC)cc1,0.36%
24,COc1ccc(-c2cnnn2-c2ccc(-c3csc(N)n3)cc2)cc1,9.88%

row,Compound,inhibition
1,COc1cc(/C=N/NC(=O)CC(=O)NCC(C)C)ccc1O,8.56%
2,COc1ccc(/C=C2\Oc3cc(OC(=O)C4CC4)cc(C)c3C2=O)c(OC)c1OC,-17.3%
3,O=C(CN1C(=O)/C(=C/c2ccccc2)Sc2ccccc21)N1CCCC1,-1.18%
4,COc1ccc(-c2nc(NCCN3CCOCC3)c3ncn(-c4ccccc4)c3n2)cn1,59.2% (active)
5,Fc1ccc(Nc2nc(NCC3CCCO3)c3ccccc3n2)cc1 (stereo not drawn),42.1% (active)
6,CCNCC(=O)Nc1ccc(NC(C)=O)cc1,5.37%
7,Cc1cc(C(=O)COC(=O)C2CC2)c(C)n1-c1ccc(F)cc1,39% (active)
8,CCCn1nnnc1NC(=O)c1ccc(-c2cccc(Cl)c2)o1,-16.9%
9,COc1cccc(/C=N/NC(=O)c2cc(-c3cccs3)[nH]n2)c1O,68% (active)
10,O=C1CN(c2ccccc2F)C(=O)CN1/N=C/c1ccccc1Cl,-10.8%
11,CCOC(=O)c1ccc(NC(=O)C2CC(=O)N(CCc3ccccc3)C(=Nc3ccccc3)S2)cc1 (stereo not drawn),5.21%
12,CCC(C)NC(=O)C(C(F)(F)F)(C(F)(F)F)C(F)(F)F (stereo not drawn),4.25%
13,CCOc1ccc(NS(=O)(=O)c2ccc(Cl)cc2)cc1,3.58%
14,Nc1nc(Nc2ccc(N3CCOCC3)cc2)cc(-c2ccc3[nH]ccc3c2)n1,-4.34%
15,C=CCn1c(SCC(=O)N2CCCCCC2)nc2scc(-c3ccc(C)o3)c2c1=O,-7.67%
16,CSCCC(=O)Nc1nc2ccccc2[nH]1,-12.9%
17,O=C(c1ccccc1F)N1CCc2nnc(Cc3ccccc3)n2CC1,6.95%
18,Cc1ccc(-n2ncc3c(N4CCN(C)CC4)ncnc32)c(C)c1,-7.59%
19,Cc1ccc(Cc2cnc(NC(=O)CCl)s2)cc1,24.8%
20,CCCN1CCc2nc(NC(=O)COc3ccc(Cl)cc3Cl)sc2C1,45% (active)
21,O=C(Nc1cccc(NC(=O)c2cccc(Cl)c2Cl)c1)c1ccco1,-0.83%
22,COCc1ccc(-c2ccc(OC3CCN(c4ncnc5nc[nH]c45)CC3)cc2)cc1,-7.79%
23,CCS(=O)(=O)N1CCN(c2cccc(Cl)c2)CC1,4.72%
24,Cc1ccnc(NC(=O)Cc2ccc(Cl)cc2)n1,0.25%

row,Compound,inhibition
1,O=C(Nc1ccc(N2CCC(NCCc3ccco3)CC2)cc1)C1CCCC1,56.3% (active)
2,COc1ccccc1NC(=O)C1=C(C)Nc2nc3ccccc3n2C1c1cccs1 (stereo not drawn),46.5% (active)
3,O=C(O)/C(=C\c1ccccc1)NC(=O)c1ccc(Br)cc1,-2.04%
4,Cc1nc2ccccn2c1CN1CCN(CC(O)COCc2ccc(Cl)cc2)CC1 (stereo not drawn),22.8%
5,Cc1ccccc1-n1c(SCC#N)nc2c(sc(=S)n2-c2ccccc2C)c1=O,-17.8%
6,CC(C)CC1=NN2C(=N)/C(=C/c3ccc4c(c3)OCO4)C(=O)N=C2S1,-1.58%
7,CCC(=O)Nc1ccc(-c2nc3ccccc3o2)cc1,3.84%
8,O=[N+]([O-])/C=C\c1ccc(N2CCCCC2)cc1,31.3%
9,COC(=O)C1=C(C)N(C)C(=O)/C1=C\c1cc(C)n(-c2ccc(Br)cc2)c1C,-6.34%
10,COc1ccccc1N1CCN(c2ncnc3sc(C(=O)N4CCCCC4C)c(C)c23)CC1 (stereo not drawn),6.82%
11,COC(=O)CNc1nc(Cl)nc(Nc2ccc(I)cc2C)n1,-1.03%
12,Cc1ccc(/C=N/NC(=O)c2ccc(Cl)cc2O)o1,-20.5%
13,CCOC(=O)c1c(NC(=O)CSc2nnc(CNC(=O)c3cccs3)n2-c2ccccc2OC)sc2c1CCCCC2,11.5%
14,c1ccc(-n2cnc(-c3ccnc(Nc4ccc(N5CCOCC5)cc4)c3)n2)cc1,-7.29%
15,O=C1C2C3C=CC(C3)C2C(=O)N1c1ccc(Oc2ccc(Br)cc2)cc1 (stereo not drawn),-3.86%
16,Nc1cccc(-c2nc(NCCO)c3ncn(-c4ccccc4)c3n2)c1,31.7%
17,c1c2c(cc3sc(N4CCCCC4)nc13)OCCO2,80.9% (active)
18,CS(=O)(=O)c1cccc(S(=O)(=O)N2CCCc3ccccc32)c1,3.88%
19,O=C(NCCc1ccccc1)C(=O)Nc1ccccc1F,-44.1%
20,O=C(NCCc1ccccc1)C1CCC(Cn2c(SCc3ccc(Cl)cc3)nc3ccccc3c2=O)CC1 (stereo not drawn),6.47%
21,O=[N+]([O-])c1ccc2cnn(-c3cccc(C(F)(F)F)c3)c2c1,-0.71%
22,N#C/C(=C/c1ccccc1F)C(=O)NCCc1c[nH]c2ccccc12,12.4%
23,Cc1cc(C(=O)N2CCOCC2)c2ccccc2n1,6.26%
24,CCn1cc(C(=O)OCc2c(F)cccc2Cl)c(=O)c2ccc(C)nc21,-3.49%

row,Compound,inhibition
1,CCCc1cc(=O)[nH]c2nnc(SCC(=O)Nc3cc(OC)ccc3OC)n12,-0.38%
2,CCOc1ccc(-c2cc(C(=O)N/N=C/c3c[nH]c4ccccc34)[nH]n2)cc1,55.9% (active)
3,Oc1c(CN2CCCC2)cc(COCc2ccccc2)c2cccnc12,63% (active)
4,COC(=O)c1cccc(NS(=O)(=O)c2ccc3ccccc3c2)c1C,-7.45%
5,COc1ccc(/C=N/NC(=O)COc2ccc(Cl)cc2Br)cc1OC,8.94%
6,Cc1cccc(NC(=O)/C=C/c2ccc(F)cc2)c1,34.1% (active)
7,CCOC(=O)c1cccc(NC(=O)Cn2cc3c(n2)CCCCC3)c1,8.83%
8,COC(=O)c1ccccc1NC1=C/C(=N/S(=O)(=O)c2ccccc2)c2ccccc2C1=O,5.16%
9,Cc1cccc(NC(=O)c2ccc(F)c(S(=O)(=O)N(C)C3CCCCC3)c2)c1,-12.6%
10,Cc1cc(N2CCCC2)nc(N2CCN(C(=O)c3ccccc3Cl)CC2)n1,33.1% (active)
11,Cc1ccc(N2CCN(C(=O)c3c(F)cccc3Cl)CC2)nn1,-8.28%
12,CCC(=O)N[C@@H]1c2ccccc2C2(CCN(Cc3cn[nH]c3-c3ccccc3)CC2)[C@H]1OC,-3.33%
13,CC(=O)N(c1cccc(C)c1)C1SC(=O)N(c2cccc(C)c2)C1=O (stereo not drawn),3.53%
14,Cc1ccc(-c2cnn3c(NCCCN4CCOCC4)ccnc23)cc1C,10.5%
15,CCCCCCc1cc2cc(-c3cn4c(n3)sc3cc(Cl)ccc34)c(=O)oc2cc1O,-3.76%
16,O=C(Nc1cc(F)cc(F)c1)c1cccs1,-5.52%
17,COc1ccc(-n2nc3cc(C)c(NC(=O)c4ccccc4I)cc3n2)cc1,-23.3%
18,COCCNCC(=O)Nc1cccc2ccccc12,8.26%
19,O=C(Nc1ccc(F)c(F)c1)c1ccc(N2CC3CC(C2)c2cccc(=O)n2C3)c(NC(=O)c2cccc(C(F)(F)F)c2)c1 (stereo not drawn),-14.9%
20,COc1ccc([N+](=O)[O-])cc1NC(=O)c1cnc(N2CCN(c3ncccn3)CC2)c2ccccc12,36.3% (active)
21,COc1cc(Nc2nccn3c(-c4cccc(NC(C)=O)c4)cnc23)cc(OC)c1OC,51.5% (active)
